Shown are actives, neighbours in structure and some others; about 19% of the full set was active somewhere.
ELG1 DNA repair: ELG1-dependent DNA repair inhibition; HEK293T ELG1-luciferase reporter, luminescence, 16 h; DNA damage induced by 5-fluorouridine; Potency, µM (highest dose often 46.1 µM), for the others: at the top dose activity change, negative = inhibition, hits mostly inhibitors; actives 2.3% (n = 330,000); AID 504467; further: potency means the concentration at half of the fitted maximal effect; nearly all actives have a fitted effect of over 55% in size
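HEK293T cells expressing luciferase-tagged ELG1 (2,000/well) received 5-Fluorouridine plus compound or DMSO for 16 hr at 37 °C. Luciferase was read by ONE-Glo luminescence after 30 min at room temperature.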
HT1080-NT tox: kills 2HG-producing HT-1080-NT fibrosarcoma cells; HT-1080-NT fibrosarcoma viability, CellTiter-Glo ATP luminescence, 48 h; Potency, µM (series often up to 46.1 µM), for the others: at the highest dose activity, negative = less viability, most hits filed as cytotoxic; actives 1.6% (n = 360,000); AID 686970;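 further: NT is the 2HG producing partner of a matched IDH1 knockdown line; potency means the concentration at half of the fitted maximal effect; 0% = DMSO-treated cells and -100% = media-only wells without cells; nearly all actives have a fitted effect of over 55% in size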
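Compounds were tested in concentration-response format on HT-1080-NT cells for 48 hours at 37 degrees C. Cell viability came from CellTiter-Glo luminescence; curves were classified by r2, response magnitude and activity.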
TDP1 cell CPT: DT40-hTDP1 cell growth loss with CPT; chicken DT40 Tdp1-/-;hTDP1 cells + 20 nM CPT, ATP luminescence, 48 h; Potency, µM (doses to about 46.2 µM), for inactives: at the highest dose activity change, negative = growth inhibition, most hits filed as inhibitors; actives 12% (n = 420,000); further: potency means the concentration at half of the fitted maximal effect; nearly all actives have a fitted effect of over 55% in size
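Chicken DT40 Tdp1-/- cells complemented with human TDP1, 400 cells/well, exposed to compounds plus 20 nM camptothecin for at least 48 h at 37 C; viability read as ATP content by CellTiter-Glo luminescence.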
HT1080 IDH1KD tx: toxicity to HT-1080 IDH1 knockdown cells (counter line). HT-1080 IDH1 knockdown viability, ATP luminescence, 48 h. Potency, µM (top dose mostly 46.1 µM), without a hit: top-dose activity, negative = toxicity, hits mostly cytotoxic. actives 2% (n = 360,000);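 further: potency means the concentration at half of the fitted maximal effect; 0% = DMSO wells and -100% = cell-free medium wells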
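In this qHTS, HT-1080 cells depleted of IDH1 are exposed for 48 h at 37 °C to compound titrations. Toxicity is scored from CellTiter-Glo luminescence, with DMSO as full viability and medium alone as none.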
IL1B secr inh: blocks inflammasome-driven IL-1 beta release | THP-1 LPS/ATP IL-1B secretion, AlphaLISA, 16 h; hits give low values | activity change, % at 57.5 µM | actives 4.7% (n = 360,000) | AID 743279; in the data active means activity change below about -50%; inconclusive means mostly about -30% to -49%
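Secreted IL-1B measured by AlphaLISA bead assay after 16 h compound exposure of THP-1 cells; compounds (final up to 57.5 uM) added 1 h before LPS (250 ng/mL) and ATP (1.25 mM) stimulation; lower signal means less secretion.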
DT40 TDP1 no CPT: qHTS for Inhibitors of human tyrosyl-DNA phosphodiesterase 1 (TDP1): qHTS in cells in absence of CPT | DT40 Tdp1-/- hTDP1 cells, no CPT, ATP luminescence, 48 h | Potency, µM (top dose mostly 46.2 µM), for inactives: top-dose activity change, negative = growth inhibition, usual class: inhibitors | actives 15% (n = 420,000) | AID 686978, 2013; further: potency means the concentration at half of the fitted maximal effect; nearly all actives have a fitted effect of over 55% in size
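Readout: luminescence from CellTiter-Glo after 30 min in the dark at RT. Cells: DT40 Tdp1-/- with stable hTDP1, 400/well. Exposure: compounds alone, ≥48 hr, 37 °C.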
* hit, by the source's call; ? = inconclusive; . = no result given; ! = not active in a repeat. Unless noted, the call rests on the fitted dose curve; in most records, active means well fitted curve in the direction sought with a large enough effect; inconclusive means small, poorly fitted or top-dose-only effect, or another doubt; inactive means no such curve, though single readings can be large; an effect the other way counts as inactive or inconclusive. Unless noted, on the % scale 0 is the no-effect control and ±100 the full control effect.

SMILES | ELG1 DNA repair | HT1080-NT tox | TDP1 cell CPT | HT1080 IDH1KD tx | IL1B secr inh | DT40 TDP1 no CPT
CC1CCN(C2=NC(=O)/C(=C/c3cccc(O)c3)S2)CC1 | ? | -21% | ? | -4% | -75* | ?
CCOC(=O)c1nnc2cc(C)nn2c1C | 0% | 1% | 8% | 1% | -14 | -2%
Cc1coc2cc3oc(=O)c(CC(=O)NCc4cccc(Cl)c4)c(C)c3cc12 | . | . | ? | . | . | 21µM*
COc1ccc(-c2cc(C)no2)cc1S(=O)(=O)N1CCCCC1 | 0% | -6% | ? | -5% | 11 | -22%
COc1ccc(N(CC(=O)Nc2cccc(C)c2)S(=O)(=O)c2c(C)n[nH]c2C)cc1 | 14% | 2% | -2% | 6% | -9 | -6%
CCOC(=O)c1cccc(NC(=O)c2cc3c(-c4cccc(OC)c4)nn(C)c3s2)c1 | . | . | 16µM* | . | . | 16µM*
Cc1c(C(=O)NCc2ccc(F)cc2)sc(=O)n1Cc1ccc(C(=O)c2ccccc2)cc1 | . | -8% | ? | -16% | -18 | ?
CCN(Cc1ccccc1)C(=O)Cn1c(=O)n(CC(=O)N2CCCCC2)c(=O)c2sccc21 | 1% | 17% | -4% | 11% | 12 | 15%
CCN(CC)C(=O)C1=C(C)N(Cc2ccc(C(C)(C)C)cc2)C(=O)C(CC(=O)NC2CC2)C1 (stereo unspecified) | . | 7% | -5% | 12% | 13 | -19%
O=C(Nc1cccc(F)c1)N1CC[C@@]2(CCCNC2)C1 | . | . | -17% | . | . | -24%
CC1(C)C2CCC(C2)C1(C)NC(=O)CNCC1CCCCC1 (stereo unspecified) | -9% | -17% | 0% | -13% | -78* | ?
CC(C)(C)NC(=O)CSc1nnc(-c2ccccc2)c(-c2ccccc2)n1 | ? | -28% | -15% | -13% | -84* | ?
CCOc1ccc(CNS(=O)(=O)c2ccc(-c3cc(C(F)(F)F)on3)s2)cc1 | . | . | ? | . | . | -30%
COc1ccc(Cl)cc1C(=O)Nc1ccc(NC(C)=O)cc1 | -21% | 0% | 1% | -2% | -14 | 1%
CCC(=O)N1CCc2cc(S(=O)(=O)NCCC(=O)NCc3ccc(C)cc3)ccc21 | . | . | 21µM* | . | . | ?
Cc1cccc(N2CCN(C(=S)NC3CCCCC3)CC2)c1C | -8% | -3% | ? | -6% | 0 | 16µM*
COc1ccc(/C=C2\SC(=O)N(CCC(=O)N3CCCCC3CCO)C2=O)cc1 (stereo unspecified) | 3% | 8% | ? | 13% | -17 | 21µM*
COc1ccc(NC(=O)Cn2cnc3ccc(S(=O)(=O)N4CCC(C)CC4)cc3c2=O)cc1Cl | . | . | 7.3µM* | . | . | 4.1µM*
Cc1ccc(S(=O)(=O)N2CCC(C(=O)N3CCCC(C(F)(F)F)C3)CC2)cc1C (stereo unspecified) | -12% | 0% | ? | 0% | -10 | -26%
COc1ccc(-n2nnnc2/C=C/Nc2cc(C(F)(F)F)ccc2OC)cc1 | -5% | 0% | ? | -1% | -9 | ?
COc1c(C=O)c2c(c(OC)c1OC)-c1ccc(OC)c(=O)cc1C(NC(C)=O)CC2 (stereo unspecified) | . | 0.0052µM* | 0.0082µM* | ? | 0 | 0.015µM*
COc1cc(-c2nc3cnccn3c2Nc2ccc3c(c2)OCCO3)ccc1O | -1% | 2% | ? | -9% | 59 | ?
Cc1ccc(CN(C)C(=O)c2cccc(S(=O)(=O)N3CCc4ccccc43)c2)cc1 | -16% | ? | ? | ? | -22 | 21µM*
COc1ccccc1C(=O)NC(=O)COC(=O)Cn1[nH]c(=O)c2ccccc2c1=O | 23% | 0% | 4% | 2% | 16 | -1%
COc1ccccc1S(=O)(=O)Nc1cc(C)nn1-c1ccc(C)cc1 | -21% | -17% | 10% | 0% | 39 | -3%
SMILES | ELG1 DNA repair | HT1080-NT tox | TDP1 cell CPT | HT1080 IDH1KD tx | IL1B secr inh | DT40 TDP1 no CPT
Cc1cccc(C(=O)Oc2csc(=S)n2C(=O)c2cccc(C)c2)c1 | 18% | 7.3µM* | 8% | 4.6µM* | 6 | -21%
CCc1nn(-c2ccccc2)c2nc(-c3cccc(OC)c3)c3cc(OC)c(OC)cc3c12 | . | . | 3% | . | . | -2%
CC(=O)N1CCC2(CCCN(c3cccc(-c4ccccc4)c3)C2)CC1 | . | . | 16µM* | . | . | ?
COc1ccc(/C=C/C(=O)c2ccc3c4c(cccc24)CC3)cc1OC | ? | ? | 21µM* | 16µM* | -3 | 16µM*
Cc1cnc2c(N)cc(C)c(C)c2c1 | . | -2% | -26% | -14% | ? | ?
CNC(=S)NN=C(C)CCCC(C)=NNC(=S)NC | . | 11% | 0.16µM* | 20% | -105* | 0.021µM*
C=CCNCCCCOc1ccc(OCc2ccccc2)cc1 | ? | -19% | ? | -1% | -51* | 23µM*
CCCCn1nnnc1C(c1cc2ccccc2o1)N1CCCCC1 (stereo unspecified) | . | 3% | ? | -28% | -8 | ?
COc1ccc(C2C(C#N)=C(N)Oc3cccc(O)c32)cc1 (stereo unspecified) | -2% | 3% | -17% | -6% | -12 | -1%
CC(=O)c1ccc(OCc2cc(C(=O)N3CCCCCCC3)no2)cc1 | 16% | 0% | ? | -10% | -12 | 4.1µM*
N#C/C(=C1/CCCCCN1)c1nnc2n1CCCCC2 | ? | ? | -11% | 0% | 9 | -8%
Cc1ccc(OCC(=O)N/N=C/c2cc([N+](=O)[O-])ccc2N2CCCCC2)cc1 | -10% | -11% | ? | -16% | 6 | ?
O=c1c2cc(NC(=S)NC3CC3)ccc2nc2n1CCCCC2 | 17% | 2% | 22% | -3% | 0 | -3%
